Source: PubChem
Only some compounds are listed: those with a hit (about 7.5% of all), similar ones and a draw of the others.
SMN2 splice enh = qHTS Assay for Enhancers of SMN2 Splice Variant Expression; HEK293 SMN2-luciferase splicing reporter, luminescence, 30-36 h; Potency, µM (series often up to 46.1 µM), for the others: top-dose activity change, positive = activation, actives largely listed as activators; 2.8% of 210,000 active; AID 1458, 2008; also: % of control where 0% means no effect; nearly all actives have a fitted effect of over 55% in size
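qHTS luciferase splicing reporter: luminescence rises when SMN2 exon 7 is included in transfected HEK293 cells. Compound exposure lasted 30-36 h at 37C, with 4.5 mM final sodium butyrate as control, followed by a ONE-Glo read.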
FLuc counter = qHTS profiling assay for firefly luciferase inhibitor/activator using purifed enzyme and Km concentrations of substrates (counterscreen for miR-21 project); Luciferin 4-monooxygenase (Photinus pyralis), P08659; purified FLuc, Km substrates, luminescence inhibition; Potency, µM (top dose mostly 57.5 µM), inactives show top-dose activity change, negative = inhibition, hits mostly inhibitors; 6.9% of 360,000 active; AID 588342, 2011;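 also: plate controls were vehicle for no effect and reference inhibitor for full effect; nearly all actives have a fitted effect of over 55% in size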
Target sequence (P08659 whole entry, looked up): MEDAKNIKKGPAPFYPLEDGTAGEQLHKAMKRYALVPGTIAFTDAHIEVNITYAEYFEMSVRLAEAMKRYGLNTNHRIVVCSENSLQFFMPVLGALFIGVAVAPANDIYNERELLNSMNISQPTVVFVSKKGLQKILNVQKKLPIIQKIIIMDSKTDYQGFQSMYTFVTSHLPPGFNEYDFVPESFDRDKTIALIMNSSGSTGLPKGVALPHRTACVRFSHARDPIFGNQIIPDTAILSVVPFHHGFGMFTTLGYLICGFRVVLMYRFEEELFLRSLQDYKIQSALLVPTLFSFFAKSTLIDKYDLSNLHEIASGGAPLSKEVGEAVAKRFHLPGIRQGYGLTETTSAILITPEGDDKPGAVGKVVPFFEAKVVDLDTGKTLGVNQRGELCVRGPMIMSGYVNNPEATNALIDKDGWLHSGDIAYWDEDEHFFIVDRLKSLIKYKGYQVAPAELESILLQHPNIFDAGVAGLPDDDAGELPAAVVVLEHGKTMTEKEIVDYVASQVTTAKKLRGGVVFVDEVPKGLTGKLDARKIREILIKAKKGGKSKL
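Biochemical qHTS of compounds, final roughly 60 µM downward over six points, against 10 nM purified firefly luciferase using Km concentrations of substrates (10 uM D-luciferin, 10 uM ATP) in Tris acetate pH 7.5 buffer; luminescence output.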
Rab9 promoter act = qHTS Assay for Rab9 Promoter Activators; Huh7 Rab9 promoter-luciferase reporter, luminescence, 24 h; Potency, µM (series often up to 9.22 µM), inactives show at the highest dose activation, negative = inhibition, actives largely listed as activators; 2.8% of 320,000 active; AID 485297, 2010; also: % of control where 0% means no effect; nearly all actives have a fitted effect of over 60% in size
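Huh7 cells stably carrying a Rab9 promoter-luciferase reporter, 1500 cells per well in OP-MEM I with 10% FBS, treated with compound 24 hours at 37C. Luciferase activity read by luminescence after 10 minutes with Amplite reagent.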
ELG1 genotox = qHTS screen for small molecules that induce genotoxicity in human embryonic kidney (HEK293T) cells expressing luciferase-tagged ELG1; Potency, µM (series often up to 46 µM), inactives show at the highest dose activity change, positive = activation, usual class: activators; HEK293T ELG1-luciferase reporter, luminescence, 16 h; 1.3% of 330,000 active; also: % of control where 0% means no effect; nearly all actives have a fitted effect of over 60% in size
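HEK293T cells expressing luciferase-tagged ELG1 were treated with compound or DMSO for 16 hr at 37°C. Luciferase activity was then read after 30 min with ONE-Glo at room temperature; rising signal flags genetic stress.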
NPC1 promoter act = qHTS Assay for NPC1 Promoter Activators; Huh7 NPC1 promoter luciferase reporter, 24 h; Potency, µM (highest dose often 9.22 µM), inactives show at the highest dose activation, usual class: activators; 2.4% of 320,000 active; AID 485313, 2010; also: % of control where 0% means no effect; nearly all actives have a fitted effect of over 60% in size
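In 1536-well qHTS, Huh7 cells harboring an NPC1 promoter–luciferase construct received compound for 24 h; activation was quantified by luminescence following luciferase reagent addition.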
Luc counter = Counterscreen for Luciferase (Kinase-Glo TM) Inhibition. Luciferin 4-monooxygenase (Photuris pensylvanica), Q27757. Kinase-Glo luciferase, ATP luminescence, 8 min. Potency, µM (titrated, usually from 38.3 µM), inactives show at the top dose activity change, negative = inhibition, hits mostly inhibitors. 0.28% of 200,000 active; also: % is scaled to controls: 0 for no effect and ±100 for the full control effect; nearly all actives have a fitted effect of over 60% in size
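Inhibition of Kinase-Glo luciferase light generation was assessed at 10 uM ATP in pH 7.2 imidazole buffer, with luminescence measured after eight minutes at ambient temperature.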
The depositor's hits bear a star; [ ] = remark or other dose. Calls follow the shape of the dose curve; as a rule, active = well fitted curve in the direction sought with a large enough effect; inconclusive = small, poorly fitted or top-dose-only effect, or another doubt; inactive = no such curve, though single readings can be large; an effect the other way counts as inactive or inconclusive. Potency is read from the fitted curve at half-maximal effect.

Screening COc1ccccc1CNC(=O)c1c(O)nc2cc(C)ccn2c1=O returned SMN2 splice enh -1% and FLuc counter -2%.
Cc1ccccc1OCCC(=O)OCC(=O)NNC(=O)c1cccs1 was read as FLuc counter -15%, Rab9 promoter act 0%, ELG1 genotox 2% and NPC1 promoter act 2%.
For Cc1ccc(C)c(NC(=O)CC2NCCNC2=O)c1 (stereo not given) the results were SMN2 splice enh 4% and FLuc counter -1%.
`CCOc1ccccc1NC(=O)Cn1c(=O)n(-c2ccc(Cl)cc2)c(=O)c2oc3ccccc3c21` gave FLuc counter -5%.
For COc1cc(NC(=O)CCc2c(C)nc3nc(-c4cc(OC)cc(OC)c4)nn3c2C)cc(OC)c1 the results were SMN2 splice enh 0% and FLuc counter -6%.
COc1ccc2nc(NC(=O)c3ccccc3F)sc2c1 was read as FLuc counter 0.34µM*, Rab9 promoter act 0.32µM*, ELG1 genotox inconclusive and NPC1 promoter act 0.45µM*.
Screening COc1ccc(NC(=S)Nc2cc(C)ccn2)c(OC)c1 returned SMN2 splice enh 11µM*, FLuc counter 2.7µM*, Rab9 promoter act inconclusive, ELG1 genotox inconclusive, NPC1 promoter act inconclusive and Luc counter 0%.
COc1ccc(C2=NCC(CSc3nnc(-c4ccc5c(c4)OCO5)o3)S2)cc1 (stereo not given) was read as SMN2 splice enh -22%, FLuc counter 9.5µM*, Rab9 promoter act inconclusive, ELG1 genotox -1%, NPC1 promoter act 0% and Luc counter 0%.
For COc1cc(OC)c(OC)cc1/C=C1\CCC(C2CCCC2)C1=O (stereo not given) the results were SMN2 splice enh -24%, FLuc counter -13%, Rab9 promoter act 1%, ELG1 genotox -14%, NPC1 promoter act -2% and Luc counter 2%.
CC1(C)Cc2c(sc(NC(=O)c3ccc(Br)o3)c2C#N)CO1 was read as SMN2 splice enh 13µM*, FLuc counter 2.4µM*, Rab9 promoter act 3.5µM*, ELG1 genotox 22%, NPC1 promoter act 2.5µM* and Luc counter -1%.
`Cc1ccn2c(NC(=O)c3ccccc3)c(-c3cccs3)nc2c1` gave SMN2 splice enh 0%, FLuc counter -16%, Rab9 promoter act 3%, ELG1 genotox 0%, NPC1 promoter act -1% and Luc counter -1%.
For COc1ccc(NC(=O)c2ccc(NC(=O)CSc3nccc(=O)[nH]3)cc2)cc1 the results were FLuc counter 15µM*, Rab9 promoter act 3%, ELG1 genotox 8% and NPC1 promoter act 17%.
For O=C(CSc1ncccc1-c1nc2ccccc2[nH]1)NCc1ccco1 the results were SMN2 splice enh -13%, FLuc counter 24µM*, Rab9 promoter act 26%, ELG1 genotox inconclusive, NPC1 promoter act 20% and Luc counter -12%.
`C=CCNc1nc(C(=O)OCC(=O)Nc2c(Cl)cccc2C(F)(F)F)cs1` gave FLuc counter -5%, Rab9 promoter act 1%, ELG1 genotox -5% and NPC1 promoter act 3%.
COc1cccc(CNC(=O)c2cccc(-n3c(C)nc4cccnc43)c2C)c1 was read as FLuc counter -2%.
Screening Clc1nc2ccccc2cc1/C=N/Nc1nc2ccccc2[nH]1 returned SMN2 splice enh 7.9µM*, FLuc counter 0.19µM*, Rab9 promoter act 2.5µM*, ELG1 genotox inconclusive, NPC1 promoter act 3.5µM* and Luc counter inconclusive.
COc1ccc(N/C=C2\CCOC2=O)cc1 was read as SMN2 splice enh -6%, FLuc counter 2%, Rab9 promoter act 10%, ELG1 genotox 12%, NPC1 promoter act 5% and Luc counter 0%.
Screening Cc1cccc(C(=O)Nc2ccc(C(=O)N/N=C/c3ccc4c(c3)OCO4)cc2)c1 returned FLuc counter -7%, Rab9 promoter act -5%, ELG1 genotox 8% and NPC1 promoter act 0%.
For CCCOc1ccc(-c2nc(-c3ccc(N)cc3)cs2)cc1 the results were FLuc counter 7.6µM*, Rab9 promoter act inconclusive, ELG1 genotox 5% and NPC1 promoter act 24%.
`C/C(N)=C(/C#N)C(=O)CSc1nnc(Nc2ccccc2)s1` gave SMN2 splice enh 11µM*, FLuc counter 21µM*, Rab9 promoter act 2µM*, ELG1 genotox inconclusive, NPC1 promoter act inconclusive and Luc counter 1%.
Screening COc1ccc(C)cc1NS(=O)(=O)c1c(C)nc2sc(C)cn2c1=O returned FLuc counter -4%.
For C(=N\Nc1ccccc1)/c1nc2ccccc2s1 the results were FLuc counter 1.5µM*, Rab9 promoter act 0.79µM*, ELG1 genotox inconclusive and NPC1 promoter act 3.5µM*.
Screening C(=N\N1CCN(c2ccccn2)CC1)/c1cccc2ccccc12 returned FLuc counter 17µM*, Rab9 promoter act 2%, ELG1 genotox -3% and NPC1 promoter act 2%.
Cc1ccc(-c2cn3cccc(C)c3n2)cc1 was read as FLuc counter 1.1µM*, Rab9 promoter act 1.4µM*, ELG1 genotox inconclusive, NPC1 promoter act 4µM* and Luc counter inconclusive.
For COc1cccc(-c2nccc(NCc3cccc(C)c3)n2)c1 the results were SMN2 splice enh 11µM* and Luc counter -4%.
For N#Cc1c(N2CCCC2)nsc1-c1ccccc1 the results were FLuc counter 15µM*, Rab9 promoter act inconclusive, ELG1 genotox inconclusive and NPC1 promoter act inconclusive.
Screening N#CCCSC(=S)[C@H]1CCCC1=N returned SMN2 splice enh -10%[9.22 µM] and Luc counter 0%[7.66 µM].
O=C1C(C2=NC(C(=O)O)C3C(=O)N(c4ccccc4)C(=O)C23)=C(O)c2ccccc21 (stereo not given) was read as SMN2 splice enh -7%, FLuc counter 12µM*, Rab9 promoter act 0%, ELG1 genotox -4%, NPC1 promoter act -1% and Luc counter inconclusive.
Screening CC(C)(C)N1C(=O)[C@H]2[C@@H](c3ccc(Br)cc3)N3C(=O)N(c4cccc(Cl)c4)C(=O)[C@@]3(Cc3ccccc3)[C@H]2C1=O returned FLuc counter -1%, Rab9 promoter act -2%, ELG1 genotox 0% and NPC1 promoter act -4%.
